# Source: the supplement of paper PMC3334620
# In all, about 33,000 sequences were measured (“E-score (-0.5 to 0.5)”: median about -0.012, highest 2% from about 0.27 on). For the sample, the highest values were picked, then their nearest neighbours and some sequences at random.
# Biological target: T1, Vhr1 (UniProt P40522)
# T1 sequence: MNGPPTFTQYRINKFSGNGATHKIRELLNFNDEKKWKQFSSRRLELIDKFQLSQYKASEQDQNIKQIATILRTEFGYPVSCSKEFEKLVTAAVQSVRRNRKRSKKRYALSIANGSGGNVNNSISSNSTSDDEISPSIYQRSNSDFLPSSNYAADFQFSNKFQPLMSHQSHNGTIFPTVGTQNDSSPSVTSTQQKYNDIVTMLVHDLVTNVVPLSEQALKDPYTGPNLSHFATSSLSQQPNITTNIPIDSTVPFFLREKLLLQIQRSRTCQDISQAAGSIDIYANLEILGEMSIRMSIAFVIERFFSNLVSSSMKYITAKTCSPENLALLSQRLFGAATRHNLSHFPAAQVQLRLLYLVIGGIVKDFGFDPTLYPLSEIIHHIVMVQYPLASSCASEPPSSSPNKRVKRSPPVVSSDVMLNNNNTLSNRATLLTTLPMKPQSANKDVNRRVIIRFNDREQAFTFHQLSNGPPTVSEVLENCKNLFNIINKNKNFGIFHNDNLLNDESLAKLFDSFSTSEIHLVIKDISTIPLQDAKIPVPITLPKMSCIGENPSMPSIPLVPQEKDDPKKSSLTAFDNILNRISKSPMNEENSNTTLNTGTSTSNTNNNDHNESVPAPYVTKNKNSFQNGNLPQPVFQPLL
# Assay: PBM E-score (8-mer binding enrichment) (E-score (-0.5 to 0.5)); higher = stronger / more preferred TF binding
# Conditions: protein concentration: 200 nM; construct: GST-full length
# Method: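 Universal 'all 10-mer' protein binding microarrays (Agilent AMADID 015681) probed with GST-tagged S. cerevisiae TFs (full-length or DBD) made by in vitro transcription/translation (PURExpress), about 100-200 nM. Bound TF was detected with fluorescent anti-GST. Each ungapped 8-mer (which stands for itself and its reverse complement) is scored by the PBM enrichment score (E-score), a modified Wilcoxon-Mann-Whitney statistic from -0.5 to +0.5, computed with the Universal PBM Analysis Suite. Scale: above 0.35 generally sequence-specific binding.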
row,Sequence,PBM E-score
1,TAAAGGCA,-0.226
2,AGTCGGCA,0.282
3,GCGTCAGC,-0.256
4,AGGGCTCG,-0.079
5,CTACCTCC,0.241
6,ATCATGGG,0.272
7,GTAGCGAA,-0.027
8,ACTTGCTC,-0.057
9,AGGTTCAA,0.0239
10,ATCATTAA,0.0987
11,AGACTCTC,0.0937
12,AACGAGCA,-0.0591
13,GACAGCAA,-0.0406
14,AGAATCCT,-0.231
15,ACTATCAT,0.251
16,GCGACTAC,0.341
17,CTCACCGA,0.183
18,ACCCCAAT,-0.0588
19,CTGATTCC,0.261
20,AGTCAGGG,0.356
21,CCCCGCCA,0.398
22,CGGTTCAA,0.0706
23,GATATCGA,-0.0237
24,AAGCTCCG,-0.173
25,ACTCCGAT,0.1

row,Sequence,PBM E-score
1,ACTAATCG,0.251
2,ACTACAAT,0.277
3,AACTACAC,0.0739
4,ACATCTAC,0.155
5,TAGTCAAA,0.117
6,GCATTCCA,-0.177
7,AACCACCT,0.0827
8,ACTGAGTG,0.0665
9,ACAGCACG,0.118
10,ACCCACCG,0.256
11,TCAGTTAA,-0.108
12,CGTCAGGC,-0.213
13,CTCCCTAA,-0.107
14,ATAGTCTG,-0.0734
15,CCTCATAC,-0.119
16,AATCACAA,0.187
17,CCAGCCAA,-0.119
18,ACAACCCC,-0.061
19,ATGCATGA,0.165
20,GTGCTTAA,-0.136
21,ACAGCCTA,0.0389
22,CAGACTAA,0.117
23,CGTCATAA,0.016
24,AGTCGCTA,0.174
25,ATTCATCG,0.121

row,Sequence,PBM E-score
1,TATCATCA,0.147
2,ACCATGGG,0.108
3,TGAAATAA,-0.158
4,ACTCACGC,0.366
5,CACACCTC,0.285
6,TGACTCCA,0.48
7,CATTCCGA,0.0348
8,GCGATTGA,-0.121
9,CGAATCAA,0.127
10,GGCTCTAA,-0.0817
11,ACACGACT,0.277
12,GATGGGTA,0.285
13,ACTACCAA,0.163
14,ACTCTCAC,0.115
15,ACTAGAGT,0.0036
16,AAGTCAAT,0.0223
17,AGTGATTG,0.343
18,AACTAGTT,-0.125
19,CCGACTTC,-0.223
20,AAGACTCG,0.0518
21,GAAATTTA,-0.157
22,AACGAGTC,0.278
23,CACCTACC,-0.125
24,AGAATTAA,-0.301
25,CGATGGGC,0.297

row,Sequence,PBM E-score
1,AAACAAGA,0.121
2,CTACGCCC,0.0207
3,ATGGGTCA,0.263
4,GGTAATGA,0.023
5,CCCATGGA,0.0783
6,CAACCCGC,0.272
7,ACTCATCA,0.32
8,AGGAACCT,-0.0548
9,CACACCTG,0.207
10,CCTCACCC,0.0394
11,AGCGGCTC,-0.0971
12,ACAGGGTC,0.133
13,CAACTCAG,0.0745
14,GACTACTA,0.328
15,AGTCAACA,0.19
16,CAAAACAA,-0.13
17,TCTCCACA,-0.0495
18,ATGACCAC,0.176
19,CGCGATTA,0.162
20,AGTCACTA,0.366
21,ACTGAGTA,0.263
22,ATGCCAGG,0.0307
23,ATGGAGTA,0.185
24,CATGACTA,0.458
25,GACATCAC,0.0237

row,Sequence,PBM E-score
1,AACTCAGC,-0.023
2,CCAGGCAA,-0.034
3,CTCAACTA,0.106
4,CCCGCGGA,-0.0501
5,TCAGTCAA,0.114
6,CTACTTAA,-0.204
7,TAGAGTGA,-0.0169
8,GAGGGCAC,-0.205
9,TAGCGTAA,-0.0878
10,ACACTATC,0.151
11,ACTCAGGC,0.259
12,GTTTCCTA,-0.206
13,GACTCAAA,0.266
14,AGGATGAA,-0.0977
15,GTCGCGAC,0.379
16,AGTCATCG,0.44
17,CAGTCAAG,0.0145
18,AACCCACA,0.168
19,CTCAGACC,-0.00267
20,CTTTCAAC,-0.128
21,GAACTATA,0.222
22,GCACTTTA,-0.249
23,AAATAGTC,0.0418
24,AGTCGGAA,0.293
25,GTGCGATA,0.0799

row,Sequence,PBM E-score
1,AAAGGCGC,-0.0831
2,AAAGGTTA,-0.357
3,CACGAGTA,0.0881
4,CATGTATC,0.18
5,ACATAGTA,0.188
6,ACCAACAT,0.157
7,ACTCATTG,0.196
8,ACCGCCCG,-0.058
9,AGCAGCGG,0.0635
10,AGTATATA,0.33
11,AAATGGAC,-0.0108
12,ATGTCATC,0.0412
13,GCAAGTAC,-0.109
14,CTCCAATC,0.0374
15,CCCGCTAG,-0.249
16,ATTCATTC,0.165
17,GTTTGTGA,-0.0971
18,GTTCTAAA,-0.164
19,CTGACTAA,0.359
20,CAATCAGC,0.193
21,GTCCATCA,-0.104
22,CATCTATA,0.0881
23,ACACCCAT,0.191
24,ACTCATGG,0.317
25,AGTCAGTA,0.323

row,Sequence,PBM E-score
1,GAGTGTGA,0.278
2,GGAGTCGA,0.122
3,ACATGTGC,0.117
4,CAGTCGCC,0.147
5,CCGGCCGA,0.031
6,AGTCACAG,0.425
7,AGAGTCGG,0.329
8,CTAGTCGC,0.0967
9,CCTCGCCG,-0.118
10,CATGGAGG,-0.101
11,TCCAGAAA,-0.0568
12,CAGTCATA,0.291
13,CCTCGGCC,0.00422
14,ATAGATGC,-0.0668
15,AGCTAAAG,-0.21
16,ATAATCAA,0.0618
17,CGAGTCCA,-0.0942
18,ATATTATC,0.0882
19,ACTGCAGA,-0.0788
20,CATTCGCG,0.279
21,AATGCGCG,0.193
22,ACTGATCC,0.0497
23,GGCAAGAC,-0.138
24,AGGAGACG,-0.176
25,ACTCATTC,0.367
